Test results reported in the supplement of paper PMC8728848.
About 410 targets per protein were measured; listed, in parts, are those with the strongest signals and a random draw of the rest.

Key:
Experiment in all cases: glycan array binding signal (z-score within array); higher = stronger binding
[1] = biological target: Fuc(a1-2)Gal(b1-4)[Fuc(a1-3)]GlcNAc; settings: glycan notation: IUPAC condensed, linker removed
Procedure, shortened: (§1)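 The binding signal is a Z-score computed within each array and averaged over linkers. Arrays of the same protein sequence at different concentrations or buffers were also averaged together. Data originate from 3228 arrays in the Consortium for Functional Glycomics database, kept only where the protein sequence was available.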

[2] = biological target: Fuc(a1-2)[Gal(a1-4)]Gal(b1-4)GalNAc; settings: glycan notation: IUPAC condensed, linker removed
Procedure, shortened: as §1

Gal(a1-2)Gal = settings: glycan notation: IUPAC condensed, linker removed
Procedure, shortened: as §1

Gal(a1-3)Gal(b1-3)GlcNAc = settings: glycan notation: IUPAC condensed, linker removed
Procedure, shortened: as §1

Gal(a1-4)GlcNAc = settings: glycan notation: IUPAC condensed, linker removed
Procedure, shortened: as §1

[3] = biological target: Gal(b1-3)[Neu5Ac(a2-6)]GlcNAc; settings: glycan notation: IUPAC condensed, linker removed
Procedure, shortened: as §1

[4] = biological target: Gal(b1-4)GlcNAc(b1-2)Man(a1-3)[Gal(b1-4)GlcNAc(b1-2)Man(a1-6)]Man(b1-4)GlcNAc(b1-4)GlcNAc; settings: glycan notation: IUPAC condensed, linker removed
Procedure, shortened: as §1

[5] = biological target: Gal(b1-4)GlcNAc(b1-6)[Gal(b1-3)]GalNAc; settings: glycan notation: IUPAC condensed, linker removed
Procedure, shortened: as §1

Gal3S(b1-4)GlcNAc6S = settings: glycan notation: IUPAC condensed, linker removed
Procedure, shortened: as §1

Gal3S6S(b1-4)GlcNAc = settings: glycan notation: IUPAC condensed, linker removed
Procedure, shortened: as §1

Gal3S6S(b1-4)GlcNAc6S = settings: glycan notation: IUPAC condensed, linker removed
Procedure, shortened: as §1

Gal4S6S(b1-4)GlcNAc = settings: glycan notation: IUPAC condensed, linker removed
Procedure, shortened: as §1

Gal6S(b1-4)Glc = settings: glycan notation: IUPAC condensed, linker removed
Procedure, shortened: as §1

[6] = biological target: Man(a1-2)Man(a1-3)[Man(a1-6)]Man(a1-6)[Man(a1-2)Man(a1-3)]Man(b1-4)GlcNAc(b1-4)GlcNAc; settings: glycan notation: IUPAC condensed, linker removed
Procedure, shortened: as §1

[7] = biological target: Neu5Ac(a2-3)Gal(b1-3)[Fuc(a1-4)]GlcNAc; settings: glycan notation: IUPAC condensed, linker removed
Procedure, shortened: as §1

Neu5Ac(a2-3)Gal(b1-4)Glc = settings: glycan notation: IUPAC condensed, linker removed
Procedure, shortened: as §1

[8] = biological target: Neu5Ac(a2-6)Gal(b1-4)GlcNAc(b1-3)Gal(b1-4)GlcNAc; settings: glycan notation: IUPAC condensed, linker removed
Procedure, shortened: as §1

[9] = biological target: Neu5Ac(a2-8)Neu5Ac(a2-3)Gal(b1-4)Glc; settings: glycan notation: IUPAC condensed, linker removed
Procedure, shortened: as §1

[10] = biological target: Neu5Ac9Ac(a2-6)Gal(b1-4)GlcNAc; settings: glycan notation: IUPAC condensed, linker removed
Procedure, shortened: as §1

[11] = biological target: Neu5Gc(a2-3)Gal(b1-3)GlcNAc; settings: glycan notation: IUPAC condensed, linker removed
Procedure, shortened: as §1

[12] = biological target: Fuc(a1-2)[GalNAc(a1-3)]Gal(b1-3)GlcNAc; settings: glycan notation: IUPAC condensed, linker removed; mutation: E321K
Procedure, shortened: as §1

[13] = biological target: Fuc(a1-2)[GalNAc(b1-3)]Gal; settings: glycan notation: IUPAC condensed, linker removed; mutation: E321K
Procedure, shortened: as §1

Gal(a1-3)Gal = settings: glycan notation: IUPAC condensed, linker removed; mutation: E321K
Procedure, shortened: as §1

Gal(a1-3)Gal(b1-4)GlcNAc = settings: glycan notation: IUPAC condensed, linker removed; mutation: E321K
Procedure, shortened: as §1

[14] = biological target: Gal(b1-4)GalNAc(a1-3)[Fuc(a1-2)]Gal(b1-4)GlcNAc; settings: glycan notation: IUPAC condensed, linker removed; mutation: E321K
Procedure, shortened: as §1

Gal(b1-4)Glc = settings: glycan notation: IUPAC condensed, linker removed; mutation: E321K
Procedure, shortened: as §1

[15] = biological target: Gal(b1-4)GlcNAc(b1-3)Gal(b1-3)GlcNAc; settings: glycan notation: IUPAC condensed, linker removed; mutation: E321K
Procedure, shortened: as §1

[16] = biological target: Gal(b1-4)GlcNAc(b1-3)GalNAc; settings: glycan notation: IUPAC condensed, linker removed; mutation: E321K
Procedure, shortened: as §1

Gal6S(b1-4)Glc6S = settings: glycan notation: IUPAC condensed, linker removed; mutation: E321K
Procedure, shortened: as §1

[17] = biological target: GlcNAc(b1-3)[GlcNAc(b1-6)]GalNAc; settings: glycan notation: IUPAC condensed, linker removed; mutation: E321K
Procedure, shortened: as §1

GlcNAc(b1-4)GlcNAc = settings: glycan notation: IUPAC condensed, linker removed; mutation: E321K
Procedure, shortened: as §1

[18] = biological target: GlcNAc(b1-4)GlcNAc(b1-4)GlcNAc(b1-4)GlcNAc(b1-4)GlcNAc(b1-4)GlcNAc; settings: glycan notation: IUPAC condensed, linker removed; mutation: E321K
Procedure, shortened: as §1

[19] = biological target: Man(a1-2)Man(a1-2)Man(a1-6)[Man(a1-3)]Man; settings: glycan notation: IUPAC condensed, linker removed; mutation: E321K
Procedure, shortened: as §1

[20] = biological target: Neu5Ac(a2-3)Gal(b1-3)GalNAc6S; settings: glycan notation: IUPAC condensed, linker removed; mutation: E321K
Procedure, shortened: as §1

[21] = biological target: Neu5Ac(a2-3)Gal(b1-4)GlcNAc(b1-3)Gal(b1-3)GlcNAc; settings: glycan notation: IUPAC condensed, linker removed; mutation: E321K
Procedure, shortened: as §1

[22] = biological target: Neu5Ac(a2-3)Gal(b1-4)GlcNAc(b1-3)Gal(b1-4)[Fuc(a1-3)]GlcNAc; settings: glycan notation: IUPAC condensed, linker removed; mutation: E321K
Procedure, shortened: as §1

[23] = biological target: Neu5Ac(a2-3)Gal6S(b1-4)GlcNAc; settings: glycan notation: IUPAC condensed, linker removed; mutation: E321K
Procedure, shortened: as §1

[24] = biological target: Neu5Ac(a2-3)GalNAc(b1-4)GlcNAc; settings: glycan notation: IUPAC condensed, linker removed; mutation: E321K
Procedure, shortened: as §1

[25] = biological target: Neu5Ac(a2-6)Gal(b1-4)GlcNAc(b1-2)Man(a1-3)[GlcNAc(b1-2)Man(b1-4)GlcNAc(b1-2)Man(a1-6)]Man(b1-4)GlcNAc(b1-4)GlcNAc; settings: glycan notation: IUPAC condensed, linker removed; mutation: E321K
Procedure, shortened: as §1

[26] = biological target: Neu5Ac(a2-8)Neu5Ac(a2-8)Neu5Ac; settings: glycan notation: IUPAC condensed, linker removed; mutation: E321K
Procedure, shortened: as §1

[27] = biological target: Neu5Ac(a2-8)Neu5Ac(a2-8)Neu5Ac(a2-3)Gal(b1-4)Glc; settings: glycan notation: IUPAC condensed, linker removed; mutation: E321K
Procedure, shortened: as §1

Neu5Ac(b2-6)GalNAc = settings: glycan notation: IUPAC condensed, linker removed; mutation: E321K
Procedure, shortened: as §1

B1: Siglec 6 (Homo sapiens), O43699 (protein)
chain: MLPLLLPLLWAGALAQERRFQLEGPESLTVQEGLCVLVPCRLPTTLPASYYGYGYWFLEGADVPVATNDPDEEVQEETRGRFHLLWDPRRKNCSLSIRDARRRDNAAYFFRLKSKWMKYGYTSSKLSVRVMALTHRPNISIPGTLESGHPSNLTCSVPWVCEQGTPPIFSWMSAAPTSLGPRTTQSSVLTITPRPQDHSTNLTCQVTFPGAGVTMERTIQLNVSYAPQKVAISIFQGNSAAFKILQNTSSLPVLEGQALRLLCDADGNPPAHLSWFQGFPALNATPISNTGVLELPQVGSAEEGDFTCRAQHPLGSLQISLSLFVHWKPEGRAGGVLGAVWGASITTLVFLCVCFIFRVKTRRKKAAQPVQNTDDVNPVMVSGSRGHQHQFQTGIVSDHPAEAGPISEDEQELHYAVLHFHKVQPQEPKVTDTEYSEIKIHK
glycan array binding signal (z-score) [1]: -0.259 | glycan array binding signal (z-score) [2]: 1.21 | glycan array binding signal (z-score) (Gal(a1-2)Gal): -0.328 | glycan array binding signal (z-score) (Gal(a1-3)Gal(b1-3)GlcNAc): -0.366 | glycan array binding signal (z-score) (Gal(a1-4)GlcNAc): -0.074 | glycan array binding signal (z-score) [3]: -0.381 | glycan array binding signal (z-score) [4]: -0.29 | glycan array binding signal (z-score) [5]: -0.521 | glycan array binding signal (z-score) (Gal3S(b1-4)GlcNAc6S): 3.66 | glycan array binding signal (z-score) (Gal3S6S(b1-4)GlcNAc): 5.12 | glycan array binding signal (z-score) (Gal3S6S(b1-4)GlcNAc6S): 6.44 | glycan array binding signal (z-score) (Gal4S6S(b1-4)GlcNAc): 3 | glycan array binding signal (z-score) (Gal6S(b1-4)Glc): 0.086 | glycan array binding signal (z-score) [6]: -0.209 | glycan array binding signal (z-score) [7]: -0.566 | glycan array binding signal (z-score) (Neu5Ac(a2-3)Gal(b1-4)Glc): -0.332 | glycan array binding signal (z-score) [8]: -0.476 | glycan array binding signal (z-score) [9]: -0.16 | glycan array binding signal (z-score) [10]: -0.211 | glycan array binding signal (z-score) [11]: -0.386

B2: Surfactant Protein D (Human); Neck + Carbohydrate Recognition Domain (NCRD) (Homo sapiens) (protein)
chain: MLLFLLSALVLLTQPLGYLEAEMKTYSHRTMPSACTLVMCSSVESGLPGRDRDGREGPRGEKGDPGLPGAAGQAGMPGQAGPVGPKGDNGSVGEPGPKGDTGPSGPPGPPGVPGPAGREGALGKQGNIGPQGKPGPKGEAGPKGEVGAPGMQGSAGARGLAGPKGERGVPGERGVPGNTGAAGSAGAMGPQGSPGARGPPGLKGDKGIPGDKGAKGESGLPDVASLRQQVEALQGQVQHLQAAFSQYKKVELFPNGQSVGEKIFKTAQFVKPFTEAQLLCTQAGGQLASPRSAAENAALQQLVVAKNEAAFLSMTDSKTEGKFTYPTGESLVYSNWAPGKPNDDGGSEDCVEIFTNGKWNDRACGEKRLVVCEF
glycan array binding signal (z-score) ([1]; mutation: E321K): -0.011 | glycan array binding signal (z-score) [12]: -0.437 | glycan array binding signal (z-score) [13]: -0.418 | glycan array binding signal (z-score) (Gal(a1-3)Gal): -0.277 | glycan array binding signal (z-score) (Gal(a1-3)Gal(b1-4)GlcNAc): 0.494 | glycan array binding signal (z-score) [14]: -0.87 | glycan array binding signal (z-score) (Gal(b1-4)Glc): -0.968 | glycan array binding signal (z-score) [15]: -0.871 | glycan array binding signal (z-score) [16]: -0.758 | glycan array binding signal (z-score) ([5]; mutation: E321K): -0.831 | glycan array binding signal (z-score) (Gal6S(b1-4)Glc6S): 2.78 | glycan array binding signal (z-score) [17]: -0.62 | glycan array binding signal (z-score) (GlcNAc(b1-4)GlcNAc): 2.94 | glycan array binding signal (z-score) [18]: -0.106 | glycan array binding signal (z-score) [19]: 0 | glycan array binding signal (z-score) [20]: 0.404 | glycan array binding signal (z-score) [21]: -0.578 | glycan array binding signal (z-score) [22]: 0.062 | glycan array binding signal (z-score) [23]: 0.549 | glycan array binding signal (z-score) [24]: 3.92 | glycan array binding signal (z-score) [25]: 5.34 | glycan array binding signal (z-score) ([8]; mutation: E321K): -0.587 | glycan array binding signal (z-score) [26]: -0.381 | glycan array binding signal (z-score) [27]: -0.475 | glycan array binding signal (z-score) (Neu5Ac(b2-6)GalNAc): 3.67
